{
  "source": "PubChem BioAssay AID504854",
  "about": "(Southern Research Specialized Biocontainment Screening …, 2011)",
  "note": "Entries with a potency or affinity are not part of this list. Calls of active or inactive are those of the source. No rule for the calls is given here.",
  "data": [
    {"experiment": "Vero cell cytotoxicity, dose response, cytotoxicity control for M. tuberculosis growth inhibitor project, Vero cells, purified and synthesized compounds, set 4 (AID 504854)", "details": "series mostly up to 100 µM", "values": [
      {"compound": "Cc1nc(SCC(=O)NCCC(C)C)[nH]c(=O)c1C", "outcome": "inactive"},
      {"compound": "Cc1ccc(NC(=O)COC(=O)CCc2c[nH]c3ccccc23)cc1[N+](=O)[O-]", "outcome": "inactive"},
      {"compound": "O=C(CSc1ncccn1)NC1CCCCC1", "outcome": "inactive"},
      {"compound": "CCOC(=O)CSc1nc(C)c(C)c(=O)[nH]1", "outcome": "inactive"},
      {"compound": "Cc1cccc(/C=C/C(=O)c2ccc([N+](=O)[O-])o2)c1", "outcome": "inactive"},
      {"compound": "Nc1cc(=O)[nH]c(SCC(=O)NC2CCCCC2)n1", "outcome": "inactive"},
      {"compound": "CCC(Sc1nc2ccccc2c(=O)[nH]1)C(=O)NC1CCCCC1", "note": "(stereo not drawn)", "outcome": "inactive"},
      {"compound": "O=c1[nH]c(=S)[nH]c2ccccc12", "outcome": "inactive"},
      {"compound": "COC(=O)c1ccc(CNc2c(N3CCCC3)c(=O)c2=O)cc1", "outcome": "inactive"},
      {"compound": "CN(C)C(=O)CSc1nc2ccccc2c(=O)[nH]1", "outcome": "inactive"},
      {"compound": "Cc1cnc(SCC(=O)NC2CCCCC2)[nH]c1=O", "outcome": "inactive"},
      {"compound": "Cn1c(SCC(=O)NC2CCCCC2)nc2ccccc2c1=O", "outcome": "inactive"},
      {"compound": "CC[N+](C)(CC)CCCCOc1ccc2c(c1)C(=O)c1cc(OCCCC[N+](C)(CC)CC)ccc1-2", "outcome": "inactive"},
      {"compound": "COc1cccc(NC(=O)CSc2nc3c(c(=O)[nH]2)CCC3)c1", "outcome": "inactive"},
      {"compound": "COc1ccc(NC(=O)CSc2nc3ccccc3c(=O)[nH]2)cc1", "outcome": "inactive"},
      {"compound": "Cc1cc(=O)[nH]c(=S)[nH]1", "outcome": "inactive"},
      {"compound": "Cc1nc(SCc2ccccc2Cl)[nH]c(=O)c1C", "outcome": "inactive"},
      {"compound": "Cc1c[nH]c(=S)[nH]c1=O", "outcome": "inactive"},
      {"compound": "NC(=O)CSc1nc2ccccc2c(=O)[nH]1", "outcome": "inactive"},
      {"compound": "Cc1nc(SCC(=O)N(C)c2ccccc2)[nH]c(=O)c1C", "outcome": "inactive"},
      {"compound": "O=C(CSc1nccc(=O)[nH]1)NC1CCCCC1", "outcome": "inactive"},
      {"compound": "O=C(CSc1nc2ccccc2c(=O)[nH]1)NC1CCCCC1", "outcome": "inactive"},
      {"compound": "O=C(CSc1nc2ccccc2c(=O)[nH]1)N1CCOCC1", "outcome": "inactive"},
      {"compound": "CCSc1nc(C)c(C)c(=O)[nH]1", "outcome": "inactive"},
      {"compound": "O=C(CSc1ccccn1)NC1CCCCC1", "outcome": "inactive"},
      {"compound": "CCOC1OC(=O)C(Cl)=C1Nc1ccccc1C", "note": "(stereo not drawn)", "outcome": "inactive"},
      {"compound": "Cc1[nH]c(=S)[nH]c(=O)c1C", "outcome": "inactive"},
      {"compound": "Nc1c(C(=O)NC2CCCCC2)nsc1C(=O)OCC(=O)NC1CCCCC1", "outcome": "inactive"},
      {"compound": "CC(C)CCNC(=O)CSc1nc2ccccc2c(=O)[nH]1", "outcome": "inactive"},
      {"compound": "CN1CCC(NC(=O)CSc2nc3ccccc3c(=O)[nH]2)CC1", "outcome": "inactive"},
      {"compound": "Cc1cc(=O)[nH]c(SCC(=O)NC2CCCCC2)n1", "outcome": "inactive"},
      {"compound": "Cc1nc(SCC(=O)NC2CCCC2)[nH]c(=O)c1C", "outcome": "inactive"},
      {"compound": "Cc1nc(SCC(N)=O)[nH]c(=O)c1C", "outcome": "inactive"}
    ]}
  ]
}
